Counter-ions that a name gives are not always drawn.

The test relates to Danio rerio larvae (5 dpf). The test is described as follows: habituation to 1-s acoustic pulses, difference vs DMSO (percentage points (treated minus DMSO)); higher = more of the behaviour than the DMSO vehicle control. The conditions noted are these: 10 µM; exposure time: 3 h pre-incubation + 3 h imaging. The protocol:
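5-dpf wild-type zebrafish larvae were imaged in 96-well plates. They were treated with 190 Tocris FDA-approved drugs at 10 µM (1 µl/ml DMSO) for 3 h before and 3 h during imaging at 28.5 °C, 48 larvae per drug. Automated image analysis gave % time moving and optomotor responses. Values are drug group mean minus DMSO vehicle mean (n=844), in percentage points, for 10 behaviours.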
As to `CC(O)(CS(=O)(=O)c1ccc(F)cc1)C(=O)Nc1ccc(C#N)c(C(F)(F)F)c1` (configuration not stated) [Bicalutamide], the “habituation to 1-s acoustic pulses” value is -5.47. As for `CN1C[C@H](C(=O)N[C@]2(C)O[C@@]3(O)[C@@H]4CCCN4C(=O)[C@H](Cc4ccccc4)N3C2=O)C[C@@H]2c3cccc4[nH]cc(c34)C[C@H]21` [Dihydroergotamine mesylate], the figure is 1.85.

With `O=c1[nH]c2ccccc2n1C1CCN(CCCC(c2ccc(F)cc2)c2ccc(F)cc2)CC1` [Pimozide], the “habituation to 1-s acoustic pulses” value is -6.41.

Turning to `CC[C@@H](C(N)=O)N1CCCC1=O` [Levetiracetam], the “habituation to 1-s acoustic pulses” value was -2.74. In the case of `Cc1cccc([C@H](C)c2c[nH]cn2)c1C` [Dexmedetomidine hydrochloride] it was -9.7; in that of `COc1ccc(C(CN(C)C)C2(O)CCCCC2)cc1` (configuration not stated) [Venlafaxine hydrochloride], -6.08. As for `COc1cc2c(cc1OC)C1CC(=O)C(CC(C)C)CN1CC2` (configuration not stated) [Tetrabenazine], the figure is 1.65; as for `C=CCN1C[C@H](C(=O)N(CCCN(C)C)C(=O)NCC)C[C@@H]2c3cccc4[nH]cc(c34)C[C@H]21` [Cabergoline], 3.78; as for `CC(C)C[C@H]1C(=O)N2CCC[C@H]2[C@]2(O)O[C@](NC(=O)[C@@H]3C=C4c5cccc6[nH]c(Br)c(c56)C[C@H]4N(C)C3)(C(C)C)C(=O)N12` [Bromocriptine mesylate], -3.22. In the case of `CCN(C)C(=O)Oc1cccc([C@H](C)N(C)C)c1` [Rivastigmine tartrate] it was -1.77; in that of `N[C@@H]1C[C@H]1c1ccccc1` [Tranylcypromine hydrochloride], -0.45.

Turning to `C=C1C[C@@H]2[C@H](CC[C@]3(C)C(=O)CC[C@@H]23)[C@@]2(C)C=CC(=O)C=C12` [Exemestane], the “habituation to 1-s acoustic pulses” value is -0.223.

The values above are taken from the supplement of paper PMC9023506.
